The nature of assay [1]: NCI Yeast Anticancer Drug Screen. Data for the rad50 strain (AID 155).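 Also: 0% = growth of vehicle-only cultures of the same strain.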 The following applies: S. cerevisiae rad50 strain growth inhibition; at 50.0 µM; hits give high values. In outline: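 Cells are treated with compound, grown, and their growth is then scored against vehicle-only cultures of the same repair-deficient yeast strain.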
The nature of assay [2]: NCI Yeast Anticancer Drug Screen. Data for the mec2-1 strain (AID 157). The settings on record: S. cerevisiae mec2-1 strain, at 50.0 µM, hits give high values. In outline: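 Vehicle-treated cultures served as reference for growth inhibition of compound-exposed mec2-1 yeast.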
The nature of assay [3]: NCI Yeast Anticancer Drug Screen. Data for the sgs1 mgt1 strain (AID 161).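 Also: 0% = growth of cultures given vehicle only.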 The following applies: S. cerevisiae sgs1 mgt1 strain, at 50.0 µM, hits give high values. Summed up:
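Read-out: growth inhibition vs vehicle controls. Cells: mutant yeast strain deficient in DNA damage repair.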

A short description of assay [4]: NCI Yeast Anticancer Drug Screen. Data for the cln2 rad14 strain (AID 165).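 Also: 0% = growth equal to vehicle treated cultures.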 The settings on record: S. cerevisiae cln2 rad14 strain, at 50.0 µM, hits give high values. In outline: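 Each compound was tested on cln2 rad14 yeast. Inhibition of growth was calculated against vehicle-exposed controls.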
Assay [5] is described as follows: NCI Yeast Anticancer Drug Screen. Data for the bub3 strain (AID 167). The following applies: S. cerevisiae bub3 mutant strain, at 50.0 µM, hits give high values. In outline:
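Part of a panel of yeast mutants defective in DNA damage repair or cell cycle regulation. Each strain is grown with compound, and inhibition is calculated relative to solvent-treated cultures.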

This is part of a sample that, as a whole, favours compounds with a hit. Of some 79,000 tested, about 15% had one in any assay. Values without a mark were called inactive. Active and inactive are the calls of the source. Rule as the data show it: active = growth inhibition above about 70%; inactive = the rest.

Take `c1ccc2c(c1)N=C(NNC1=Nc3ccccc3SC1)CS2`: the growth inhibition in assay [1] was 2.35%; in assay [2] it was -2.85%; in assay [3], 2.4%; in assay [4], -0.55%; in assay [5] it was 1.25%.
In the same order, the values of `Nc1ccc(C2=Nc3ccccc3SC(c3ccccc3O)C2)cc1` (stereo not given) are 24.8%, 13.5%, 11.5%, 19% and 50.8%.
The like results for `O=C(c1ccccc1)c1cccc2cccc(C(=O)c3ccccc3)c12` were, in that order, 3.2%, 11.7%, -7.7%, 6% and 6.45%.
Turning to `CCC(O)(c1ccccc1)C(O)c1ccccc1` (stereo not given), the growth inhibition was -2.35% in assay [1]; 8.9% in assay [2]; -4.4% in assay [3]; 3.8% in assay [4]; 4.95% in assay [5].
Take `Nc1ccc(Nc2c3ccccc3nc3ccccc23)cc1`: the growth inhibition in assay [1] is 96% (active); in assay [2], 33%; in assay [3] it was 23.4%; in assay [4], 10.3%; in assay [5] it was 23.4%.
Take `N#Cc1c(-c2ccccc2)ssc1=S`: the growth inhibition in assay [1] is 31.4%; in assay [2], 25.1%; in assay [3], 50.4%; in assay [4], -20.8%; in assay [5], 11.8%.
The like results for `O=C(O)CSCc1ccccc1Cl` were, in that order, 1.6%, -6.05%, -9.5%, 8.25% and -13.1%.
As to `CC(=O)Nc1cc(=O)[nH]c2c1CCC2`, the growth inhibition in assay [1] was -4.05%; in assay [2], 5.25%; in assay [3], -1.8%; in assay [4], -16.4%; in assay [5], -3.6%.
The like results for `O=C1/C(=C/c2ccc(O)c(CN3CCCCC3)c2)CCC/C1=C\c1ccc(O)c(CN2CCCCC2)c1` were, in that order, -0.8%, 23.9%, 1.75%, -8% and -1.9%.
The like results for `O=C(O)CCc1nc2c(n1Cc1ccccc1)C(=O)c1ccccc1C2=O` were, in that order, 28.4%, 21.3%, 43.3%, 44.7% and 41.1%.
In the same order, the values of `C=C(C)S(=O)(=O)c1ccc(C)cc1` are 11.3%, -16.4%, -5.7%, -15.3% and 12%.
As to `C=CCn1c(=S)sc2c(=O)[nH]cnc21`, the growth inhibition was 14.6% in assay [1]; 1.7% in assay [2]; 25.8% in assay [3]; 22.3% in assay [4]; 8.15% in assay [5].
Consider `S=C(NCCS)Nc1ccccc1`, for which the growth inhibition in assay [1] is -0.6%; in assay [2] it was -11.4%; in assay [3], -2.15%; in assay [4], -46.6%; in assay [5] it was 41.8%.
The like results for `CC1C2(c3ccccc3)C(C(=O)c3ccccc3)NC(c3ccccc3)C12c1ccccc1` (stereo not given) were, in that order, 46%, 6.35%, 28.2%, 18.9% and 2.2%.
`COc1ccc(-c2c3c(nc4nc(SC)nc(SC)c24)CCCC3)cc1OC`: the growth inhibition in assay [1] was 1.15%; in assay [2], -10.4%; in assay [3], 1.25%; in assay [4], 1.15%; in assay [5] it was -2.65%.
On to `CCc1cccc(CC)c1N1C(=O)C(=O)C(C(C)=O)C1=O` (stereo not given), for which the growth inhibition in assay [1] was -4.05%; in assay [2], -4.45%; in assay [3], 7.6%; in assay [4], -24.5%; in assay [5], -1.25%.
The like results for `COc1ccc(N=Nc2ccc(OC)cc2C)c(C)c1` were, in that order, 1.7%, -2.3%, 1.9%, -4.7% and 10%.
The like results for `Clc1ccc(-c2cc(-c3ccc(Cl)cc3)n(-c3ccccc3)n2)cc1` were, in that order, -17.5%, -33.9%, -24.2%, 4% and 6.55%.
As to `CO/C(=N\N=C\c1cc(OC)ccc1OC)c1ccncc1`, the growth inhibition in assay [1] is 0.6%; in assay [2], -13.2%; in assay [3], -23.6%; in assay [4], 10.7%; in assay [5], -38.8%.
Regarding `COc1cc(Nc2cnc3ccc(C(F)(F)F)cc3n2)cc(OC)c1OC`, the growth inhibition was -0.3% in assay [1]; 4.9% in assay [2]; 1.15% in assay [3]; -0.8% in assay [4]; -16.9% in assay [5].
In the same order, the values of `Cc1ccccc1C1=CCCCCC1` are -5.15%, -17.6%, -2.8%, 0.75% and -7.65%.
For `CN1CCCCC1C[CH2][Sn]([c]1ccccc1)([c]1ccccc1)[c]1ccccc1` (stereo not given), the growth inhibition in assay [1] was 99.6% (active); in assay [2] it was 99.5% (active); in assay [3], 99.7% (active); in assay [4], 99.2% (active); in assay [5], 99.2% (active).
For the compound `CC1=C(C(=O)CC(=O)C(=O)Nc2cccc(Cl)c2C)Sc2ccccc2N1`, the growth inhibition is -18.8% in assay [1]; -8.1% in assay [2]; -31.4% in assay [3]; 19.1% in assay [4]; -13.6% in assay [5].
The like results for `COC(=O)C(N)CO` (stereo not given) were, in that order, -40.5%, -27%, -39.8%, 4.35% and -34.8%.
For `N[C@@H]1CCCC[C@H]1O`, the growth inhibition in assay [1] is -0.35%; in assay [2], -5.5%; in assay [3], -8.7%; in assay [4], -24.9%; in assay [5], -5.9%.

For the origin of these results see PubChem BioAssay (NCI).
